Measurements: publication PMC5913336, “True equilibrium measurement of transcription factor-DNA binding affinities using automated polarization microscopy”

target: T1, Zelda (Drosophila melanogaster, UniProt Q9VWC6 1319-1447); assay: FP; 33 mM phosphate pH 7.0, 90 mM NaCl, 0.01% Tween 20, 0.1 mM DTT, 0.5% agarose; room temperature; conditions: tags: N-GST (pGEX-6P-1, kept); dsDNA, one strand shown
T1 sequence: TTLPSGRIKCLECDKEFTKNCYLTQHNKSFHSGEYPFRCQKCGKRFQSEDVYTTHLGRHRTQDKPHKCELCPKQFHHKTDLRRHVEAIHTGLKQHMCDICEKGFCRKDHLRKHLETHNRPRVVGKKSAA

| Sequence | binding signal | Kd [nM] |
| --- | --- | --- |
| TATTTCAGGTACC | 1.83 Kd / Kd of best base at the position |  |
| AATATCAGGTACC | 1.65 Kd / Kd of best base at the position |  |
| AATTTCAGCTACC | 15.7 Kd / Kd of best base at the position |  |
| AATTTCAGGTAGC | 1.01 Kd / Kd of best base at the position |  |
| AATGTCAGGTACC | 1.84 Kd / Kd of best base at the position |  |
| AAGTTCAGGTACC | 1.72 Kd / Kd of best base at the position |  |
| AATCTCAGGTACC | 1.8 Kd / Kd of best base at the position |  |
| AATTTCAGGTCCC | 10.1 Kd / Kd of best base at the position |  |
| CATTTCAGGTACC | 1.46 Kd / Kd of best base at the position |  |
| AATTTCAGGTACA | 2.29 Kd / Kd of best base at the position |  |
| AATTTGAGGTACC | 17.6 Kd / Kd of best base at the position |  |
| AATTTCACGTACC | 11.7 Kd / Kd of best base at the position |  |
| AATTTCTGGTACC | 19.2 Kd / Kd of best base at the position |  |
| AATTTTAGGTACC | 4.6 Kd / Kd of best base at the position |  |
| AATTTCAGGCACC | 9.39 Kd / Kd of best base at the position |  |
| AATTTCAGTTACC | 9.11 Kd / Kd of best base at the position |  |
| AATTTCAGGTAAC | 1.38 Kd / Kd of best base at the position |  |
| AATTTCAGGAACC | 19.3 Kd / Kd of best base at the position |  |
| AATTTCCGGTACC | 36.1 Kd / Kd of best base at the position |  |
| AATTTCAGGTACT | 2.11 Kd / Kd of best base at the position |  |

| Sequence | binding signal | Kd [nM] |
| --- | --- | --- |
| AAATTCAGGTACC | 1.56 Kd / Kd of best base at the position |  |
| AATTTCAGATACC | 12.3 Kd / Kd of best base at the position |  |
| AATTCCAGGTACC | 1.28 Kd / Kd of best base at the position |  |
| AATTTCATGTACC | 12.8 Kd / Kd of best base at the position |  |
| ACTTTCAGGTACC | 1.87 Kd / Kd of best base at the position |  |
| GATTTCAGGTACC | 2.27 Kd / Kd of best base at the position |  |
| AACTTCAGGTACC | 1.86 Kd / Kd of best base at the position |  |
| AATTTCAGGTATC | 2.16 Kd / Kd of best base at the position |  |
| AATTTCAGGTTCC | 14.1 Kd / Kd of best base at the position |  |
| AATTACAGGTACC | 1.77 Kd / Kd of best base at the position |  |
| AATTTCAAGTACC | 8.76 Kd / Kd of best base at the position |  |
| AATTTCAGGTGCC | 9.55 Kd / Kd of best base at the position |  |
| AATTTCAGGTACC |  | ~5.7 |
| AATTGCAGGTACC | 1.37 Kd / Kd of best base at the position |  |
| AATTTAAGGTACC | 17.1 Kd / Kd of best base at the position |  |
| AATTTCGGGTACC | 7.8 Kd / Kd of best base at the position |  |
| AGTTTCAGGTACC | 2.05 Kd / Kd of best base at the position |  |
| AATTTCAGGTACG | 2.98 Kd / Kd of best base at the position |  |
| ATTTTCAGGTACC | 1.63 Kd / Kd of best base at the position |  |
| AATTTCAGGGACC | 12.3 Kd / Kd of best base at the position |  |
